This is one part of a sample in which the strongest signals are shown more often than they occur.
Key:
Experiment in all cases: glycan array binding signal (z-score within array); higher = stronger binding
Details in all cases: glycan notation: IUPAC condensed, linker removed
Fuc(a1-2)Gal(b1-3)GalNAc = target: Fuc(a1-2)Gal(b1-3)GalNAc
How it was run: (§1)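 Columns mapping to the same glycan were averaged after glycan names were converted to IUPAC-condensed notation. The data come from 3228 arrays in the Consortium for Functional Glycomics database, limited to those with an available protein sequence. Binding is reported as a within-array Z-score averaged across arrays of one protein sequence and across linkers.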

[1] = target: Fuc(a1-2)Gal(b1-3)GalNAc(b1-3)Gal(a1-4)Gal(b1-4)Glc
How it was run: as §1

[2] = target: Fuc(a1-2)Gal(b1-3)GlcNAc6S
How it was run: as §1

Fuc(a1-2)Gal(b1-4)GlcNAc = target: Fuc(a1-2)Gal(b1-4)GlcNAc
How it was run: as §1

[3] = target: Fuc(a1-2)Gal(b1-4)GlcNAc(b1-3)[Fuc(a1-3)[Gal(b1-4)]GlcNAc(b1-6)]Gal(b1-4)Glc
How it was run: as §1

[4] = target: Fuc(a1-2)Gal(b1-4)[Fuc(a1-3)]GlcNAc(b1-3)Gal(b1-4)[Fuc(a1-3)]GlcNAc(b1-3)Gal(b1-4)[Fuc(a1-3)]GlcNAc
How it was run: as §1

[5] = target: Fuc(a1-2)[Gal(a1-3)]Gal(b1-3)GlcNAc
How it was run: as §1

[6] = target: Fuc(a1-2)[Gal(a1-3)]Gal(b1-3)GlcNAc(b1-6)GalNAc
How it was run: as §1

[7] = target: Fuc(a1-2)[GalNAc(a1-3)]Gal(b1-4)GlcNAc(b1-2)Man(a1-3)[Fuc(a1-2)[GalNAc(a1-3)]Gal(b1-4)GlcNAc(b1-2)Man(a1-6)]Man(b1-4)GlcNAc(b1-4)[Fuc(a1-6)]GlcNAc
How it was run: as §1

[8] = target: Fuc(a1-2)[GalNAc(a1-3)]Gal(b1-4)GlcNAc(b1-3)Gal(b1-4)GlcNAc
How it was run: as §1

[9] = target: Fuc(a1-3)[Gal(b1-4)]GlcNAc(b1-2)Man
How it was run: as §1

Gal(a1-2)Gal = target: Gal(a1-2)Gal
How it was run: as §1

[10] = target: Gal(a1-3)Gal(b1-3)GlcNAc(b1-2)Man(a1-3)[Gal(a1-3)Gal(b1-3)GlcNAc(b1-2)Man(a1-6)]Man(b1-4)GlcNAc(b1-4)GlcNAc
How it was run: as §1

[11] = target: Gal(a1-3)Gal(b1-4)[Fuc(a1-3)]GlcNAc
How it was run: as §1

[12] = target: Gal(a1-4)Gal(b1-3)GlcNAc(b1-2)Man(a1-3)[Gal(a1-4)Gal(b1-3)GlcNAc(b1-2)Man(a1-6)]Man(b1-4)GlcNAc(b1-4)GlcNAc
How it was run: as §1

Gal(a1-4)Gal(b1-4)Glc = target: Gal(a1-4)Gal(b1-4)Glc
How it was run: as §1

Gal(b1-3)GalNAc = target: Gal(b1-3)GalNAc
How it was run: as §1

[13] = target: Gal(b1-3)GalNAc(a1-3)[Fuc(a1-2)]Gal(b1-4)Glc
How it was run: as §1

[14] = target: Gal(b1-3)GalNAc(b1-3)Gal(a1-4)Gal(b1-4)Glc
How it was run: as §1

[15] = target: Gal(b1-3)[GlcNAc(b1-6)]GalNAc
How it was run: as §1

[16] = target: Gal(b1-3)[Neu5Ac(b2-6)]GalNAc
How it was run: as §1

[17] = target: Gal(b1-4)GlcNAc(a1-6)Gal(b1-4)GlcNAc
How it was run: as §1

[18] = target: Gal(b1-4)GlcNAc(b1-2)Man(a1-3)[Gal(b1-4)GlcNAc(b1-2)Man(a1-6)]Man(b1-4)GlcNAc(b1-4)GlcNAc
How it was run: as §1

[19] = target: Gal(b1-4)GlcNAc(b1-2)Man(a1-3)[Gal(b1-4)GlcNAc(b1-2)Man(a1-6)][GlcNAc(b1-4)]Man(b1-4)GlcNAc(b1-4)[Fuc(a1-6)]GlcNAc
How it was run: as §1

[20] = target: Gal(b1-4)GlcNAc(b1-2)Man(a1-6)Man(b1-4)GlcNAc(b1-4)GlcNAc
How it was run: as §1

[21] = target: Gal(b1-4)GlcNAc(b1-2)[Gal(b1-4)GlcNAc(b1-4)]Man(a1-3)[GlcNAc(b1-4)][Gal(b1-4)GlcNAc(b1-2)Man(a1-6)]Man(b1-4)GlcNAc(b1-4)GlcNAc
How it was run: as §1

[22] = target: Gal(b1-4)GlcNAc(b1-2)[Gal(b1-4)GlcNAc(b1-6)]Man(a1-6)[Gal(b1-4)GlcNAc(b1-2)Man(a1-3)]Man(b1-4)GlcNAc(b1-4)GlcNAc
How it was run: as §1

[23] = target: Gal(b1-4)GlcNAc(b1-3)Gal(b1-4)GlcNAc(b1-3)Gal(b1-4)GlcNAc(b1-2)[Gal(b1-4)GlcNAc(b1-3)Gal(b1-4)GlcNAc(b1-3)Gal(b1-4)GlcNAc(b1-6)]Man(a1-6)[Gal(b1-4)GlcNAc(b1-3)Gal(b1-4)GlcNAc(b1-3)Gal(b1-4)GlcNAc(b1-2)Man(a1-3)]Man(b1-4)GlcNAc(b1-4)[Fuc(a1-6)]GlcNAc
How it was run: as §1

[24] = target: Gal(b1-4)GlcNAc(b1-3)Gal(b1-4)[Fuc(a1-3)]GlcNAc(b1-3)Gal(b1-4)[Fuc(a1-3)]GlcNAc
How it was run: as §1

[25] = target: Gal(b1-4)GlcNAc(b1-6)[Gal(b1-4)GlcNAc(b1-3)]GalNAc
How it was run: as §1

B1: EUL D1A first (Oryza sativa) (protein)
chain: MFGFGHHHNQAPAAPSDPNQIFKIFCRANENYCLTVRDSAVVLAPVNPKDEHQHWFKDMRFSTKVKDGEGMPAFALVNKATGLAVKHSLGQSHPVKLVPFNPEYEDASVLWTESKDVGKGFRCIRMVNNTRLNLDAFHGDKDHGGVRDGTTVVLWEWCKGDNQSWKILPWGPEAHSSSPGAATILEQKLISEEDLNSAVDHHHHHH
glycan array binding signal (z-score) (Fuc(a1-2)Gal(b1-3)GalNAc): -0.658
glycan array binding signal (z-score) [1]: 2.66
glycan array binding signal (z-score) [2]: 3.74
glycan array binding signal (z-score) (Fuc(a1-2)Gal(b1-4)GlcNAc): -0.369
glycan array binding signal (z-score) [3]: 2.74
glycan array binding signal (z-score) [4]: 0.387
glycan array binding signal (z-score) [5]: 0.384
glycan array binding signal (z-score) [6]: -0.959
glycan array binding signal (z-score) [7]: 0.095
glycan array binding signal (z-score) [8]: -0.61
glycan array binding signal (z-score) [9]: 3.34
glycan array binding signal (z-score) (Gal(a1-2)Gal): -0.848
glycan array binding signal (z-score) [10]: 3.31
glycan array binding signal (z-score) [11]: -0.411
glycan array binding signal (z-score) [12]: 2.2
glycan array binding signal (z-score) (Gal(a1-4)Gal(b1-4)Glc): 0.4
glycan array binding signal (z-score) (Gal(b1-3)GalNAc): -0.735
glycan array binding signal (z-score) [13]: -1.67
glycan array binding signal (z-score) [14]: -0.207
glycan array binding signal (z-score) [15]: -1.03
glycan array binding signal (z-score) [16]: -1.15
glycan array binding signal (z-score) [17]: 1.94
glycan array binding signal (z-score) [18]: 3.09
glycan array binding signal (z-score) [19]: -1.23
glycan array binding signal (z-score) [20]: 3.03
glycan array binding signal (z-score) [21]: -1.53
glycan array binding signal (z-score) [22]: -1.05
glycan array binding signal (z-score) [23]: 2.45
glycan array binding signal (z-score) [24]: -0.16
glycan array binding signal (z-score) [25]: -0.802
